This is a sample that favours compounds with a hit; in the whole collection about 4.7% have one here.
D1 antagonist – antagonists of human D1 dopamine receptor | P21728 | HEK293 TREx D1 cells, calcium flux, dopamine EC80; stronger effect = lower value | activity change, negative = inhibition, % at 10 µM | actives 3.2% (n = 360,000) | AID 504652; in the data active = activity change below about -30%; also: % is scaled to controls: 0 for no effect and ±100 for the full control effect
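Inducible Hek293 Trex D1 cells (tetracycline, overnight, 30 C). Calcium dye 30–90 min RT. Antagonist mode: EC80 dopamine added after 180 s compound read.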
TRHR agonist – TRH receptor (human) agonism; activation, % at 2 µM; actives 0.18% (n = 360,000); TRHR cells, calcium flux fluo-8, FDSS agonist mode; also: 0% is about no effect
Target sequence (P34981 whole entry, looked up): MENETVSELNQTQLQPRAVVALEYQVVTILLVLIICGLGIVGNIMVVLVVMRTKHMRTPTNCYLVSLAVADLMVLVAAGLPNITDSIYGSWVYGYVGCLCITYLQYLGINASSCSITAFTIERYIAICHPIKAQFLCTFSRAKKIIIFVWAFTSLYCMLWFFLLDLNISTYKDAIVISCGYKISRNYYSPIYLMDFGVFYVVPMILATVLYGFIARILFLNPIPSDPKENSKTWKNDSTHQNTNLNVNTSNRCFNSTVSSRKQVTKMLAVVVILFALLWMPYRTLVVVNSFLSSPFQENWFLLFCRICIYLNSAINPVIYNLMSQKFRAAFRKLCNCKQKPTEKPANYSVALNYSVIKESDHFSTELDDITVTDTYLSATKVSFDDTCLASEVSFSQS
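Agonist-mode FDSS calcium read (Ex 480/Em 530, 1 s cycles) in 1536-well TRHR cells with fluo-8 dye, after 10-cycle baseline and 23 nL compound addition; TRH at EC20 (10 nM final) added afterwards for the enhancer phase.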
D1 PAM – enhances dopamine response at the human D1 receptor; P21728; AID 504651; actives 0.036% (n = 360,000); HEK293 TREx D1 cells, calcium flux, dopamine EC20 potentiation; potentiation, % at 10 µM; in the data active = potentiation above about 30%; also: 0% is about no effect
D1 ag – human D1 receptor agonism; AID 504660; activation, % at 2 µM; P21728; HEK293 T-REx D1 cells, calcium flux, agonist mode; actives 1% (n = 360,000); also: 0% is about no effect
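Inducible HEK293 T-REx D1 cells, force-coupled to calcium signalling, were plated at 4000 cells/well with tetracycline and held overnight at 30 C. After no-wash calcium dye loading, compound-evoked calcium rise over 180 s flagged agonists.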
TRHR enhancer – allosteric enhancers of human TRH receptor | P34981 | TRHR cells, fluo-8 calcium fluorescence, EC20 TRH enhancement | enhancement, % at 2 µM | actives 0.66% (n = 360,000) | AID 493056; in the data active = enhancement above about 30%; also: 0% is about no effect
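TRHR-expressing cells loaded with fluo-8 calcium dye were read kinetically (ex 480/em 530) during compound addition, then stimulated with an EC20 of TRH (10 nM final). Enhancement of the Gq-mediated intracellular calcium response was scored.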
* marks the source's active call; other numbers are inactive results; · = no result given; ! = not confirmed by another sample. Rule as the data show it, unless noted: active = activation above about 30%; inactive = the rest.

SMILES	D1 antagonist	TRHR agonist	D1 PAM	D1 ag	TRHR enhancer
OC(CN1CCCCC1)Cn1c2ccc(Cl)cc2c2cc(Cl)ccc21 (stereo not given)	13.0	5.0	-4.2	35.4*	7.1
OC(CNCCc1ccccc1)COc1ccc(OCC(O)CNCCc2ccccc2)cc1 (stereo not given)	-2.7	3.7	-0.7	33.6*	9.2
COc1ccc(CN2COc3ccc4c(-c5ccccc5)cc(=O)oc4c3C2)cc1	-24.6	-1.2	-1.4	27.6	-0.5
Cc1csc(SC(C)C(=O)Nc2ccc(S(=O)(=O)N3CCCC3)cc2)n1 (stereo not given)	-40.2*	-0.7	-8.0	5.3	3.9
CCOC(=O)c1ccccc1NC(=O)c1cn(CC(C)C)c(=O)c2cc(OC)c(OC)cc12	9.0	-0.4	-0.8	3.6	2.1
Cc1ccccc1OCCN1C(=O)c2ccccc2C1=O	-8.2	-0.1	-0.2	-1.6	-3.6
CCN(CC)C(=O)c1ccc(CS(=O)(=O)Cc2ccccc2)cc1	-30.7*	1.3	-0.3	6.5	-6.4
COc1cc2nc(CN(C)Cc3ccc(Cl)cc3)[nH]c(=O)c2cc1OC	18.7	0.9	2.9	4.3	-2.2
CC1CCC2C(=O)N(c3ccc(Cc4ccncc4)cc3)C(=O)C2C1 (stereo not given)	-30.3*	1.0	-8.0	10.6	1.3
CC(C)c1nc(SCC(=O)Nc2ccc(N3CCOCC3)cc2)c2ccccc2n1	-18.4	-0.4	-2.6	0.6	-0.7
COc1cccc(NC(=O)Nc2ccc(C(C)(C)C)cc2)c1	14.8	0.6	1.4	5.4	2.0
COc1cc(OC)c(Nc2nc3ccccc3c3nncn23)cc1Cl	4.8	1.5	0.6	0.3	14.1
CCOc1ccc(NC(=O)CSc2nnc3scc(-c4ccccc4)n23)cc1	-10.5	-1.1	-0.8	-2.7	1.8
Cc1ccc(C(c2nnnn2C2CCCCC2)N2CCc3ccccc32)cc1 (stereo not given)	-34.2*	-0.6	-8.3	3.5	5.4
Clc1ccccc1CN1CCN(CCCc2ccccc2)CC1	-19.0	-2.8	-8.1	3.4	-3.7
NS(=O)(=O)c1ccc(CCNC(=O)COC(=O)CCc2ccccc2)cc1	-16.0	0.1	-4.7	1.5	1.8
CCc1ccc(NC(=O)Cn2c(=O)n(Cc3ccco3)c(=O)c3cccnc32)cc1	-0.1	-0.4	-3.6	8.5	17.7
CC(=O)N1CCc2cc(CNS(=O)(=O)c3ccc(C(C)(C)C)cc3)ccc21	-3.9	0.3	-2.9	11.5	0.2
CCOc1ccccc1-c1nc(CN2CCCN(C(=O)c3ccco3)CC2)c(C)o1	-67.5*	-0.8	-4.3	-2.2	1.4
CCCSc1oc(-c2ccco2)nc1S(=O)(=O)c1ccc(C)cc1	0.5	0.3	-6.7	2.7	-6.0
CCOC(=O)c1cn(-c2ccc([N+](=O)[O-])cc2)c2cc(Cl)c([N+](=O)[O-])cc2c1=O	-42.2*	0.4	-4.3	2.0	0.2
CCOc1ccc(NC(=O)Cn2ccn(-c3ccc(F)c(F)c3)c(=O)c2=O)cc1	12.6	0.6	-1.5	1.5	-5.2
COC(=O)c1ccc(-c2noc(CN(C)CCC3CCCCO3)n2)cc1 (stereo not given)	-60.6*	0.8	-6.6	4.1	-8.0
COc1ccc(/C(N)=N/OC(=O)CCc2ccccc2)cc1OC	-30.7*	-1.0	-5.2	-0.9	-5.7
N#Cc1ccccc1NC(=O)CSC1=Nc2ccccc2C2CC=NN12 (stereo not given)	-7.2	0.0	-5.7	1.4	4.0
SMILES	D1 antagonist	TRHR agonist	D1 PAM	D1 ag	TRHR enhancer
CCC1C/C(=C/c2ccco2)C(=O)/C(=C/c2ccco2)C1 (stereo not given)	9.9	9.8	0.6	36.9*	4.3
CC(=O)c1cccc(NC(=O)COC(=O)c2ccccc2C)c1	-16.6	-1.1	-4.0	15.1	31.0*
Cc1ccc(NC(=O)N2CC3CCCN3c3ccccc32)cc1Cl (stereo not given)	-1.3	0.4	-3.5	1.9	-8.5
COc1cc(C2SCC(=O)N2Cc2ccccc2)ccc1O (stereo not given)	-16.1	0.6	-6.5	1.8	10.0
Cc1ccc(C)c(NC2=C(Cl)C(=O)OC2OC(=O)c2ccco2)c1 (stereo not given)	-14.3	0.8	-4.8	18.7	-0.5
CCN(CC)CC(O)Cn1c2ccccc2c2ccccc21 (stereo not given)	-15.0	0.0	-0.8	6.2	3.3
CC(C)C[C@@H](CN=[N+]=[N-])N1CCN(C)CCC1=O	-3.2	0.1	1.7	1.5	30.7*
CCC(=O)N1CCc2cc(S(=O)(=O)NC(CC(C)C)C(=O)NCc3ccc(F)cc3)ccc21 (stereo not given)	-39.6*	-1.1	3.8	-0.9	11.9
Cn1c(CN2CCCC2)nc2cc(NS(=O)(=O)c3ccc(Cl)cc3)ccc21	-14.2	1.7	-5.7	47.3*	5.6
O=C(NCCC1=CCCCC1)c1cccc(S(=O)(=O)N2CCCCC2)c1	-38.7*	0.6	-8.2	6.1	1.8
CC(C)NC(=O)C1CCC(Cn2c(=O)c3sccc3n(CC(=O)NCc3ccccc3)c2=O)CC1 (stereo not given)	-20.5	0.0	-4.2	-0.8	-2.2
O=C(c1cccs1)c1cn(CCOc2ccccc2F)c2ccccc12	-11.3	-0.4	-2.2	13.6	6.0
Cc1ccc2onc(CC(=O)Nc3cccc(C(F)(F)F)c3)c2c1	-75.3*	1.4	-6.1	0.3	-19.2
Cc1nnc(SC(C)C(=O)Nc2nccs2)s1 (stereo not given)	-33.4*	-0.4	-4.8	2.6	1.3
CCOc1ccc(CCNC(=O)c2cccc(NC3=NC4CS(=O)(=O)CC4S3)c2)cc1OCC (stereo not given)	-10.6	0.3	2.6	-0.3	0.1
O=C(Cn1nc2c(cc1=O)CCCC2)NCc1ccccc1Cl	-22.8	0.1	0.8	-0.3	-2.4
CCOCCCNC(=S)N1CCN(c2nc(-c3ccc(F)cc3)cs2)CC1	-31.5*	-0.1	-8.6	5.5	-4.7
CCOC(=O)N1CCN(C(=O)c2ccc(Cl)c(S(=O)(=O)N3CCCC3)c2)CC1	-1.8	-0.4	33.5*	0.3	1.9
Cc1cc(N2CCOCC2)nc2ccc(NC(=O)CCC(=O)N3CCN(c4ccccc4F)CC3)cc12	-42.6*	0.4	0.4	0.5	2.2
COc1ccc(Cl)cc1NC(=O)CN(C)C(=O)c1cc2c(s1)CCCC2	-38.0*	0.3	-4.8	6.4	2.2
Cn1cc(-c2cc3n(n2)CCC(=O)N3CCCC(=O)Nc2ccccc2F)c2ccccc21	4.1	-1.3	-1.2	4.6	-1.4
O=C1CN(C(=O)COc2ccc(Br)cc2F)c2ccccc2N1	-33.9*	-0.2	-3.2	0.3	8.3
Cc1ccc(NC(=O)NC(=O)CN2C(=O)NC3(CCCCCCC3)C2=O)c(C)c1	-12.0	0.2	0.4	0.3	-3.1
CCc1ccc(S(=O)(=O)c2cn(C)c3cc(N4CCOCC4)c(F)cc3c2=O)cc1	5.3	-0.4	-1.4	-1.2	26.4

Screening results from PubChem.
